Assay [1] is described as follows: qHTS assay for small molecules that induce genotoxicity in human embryonic kidney cells expressing luciferase-tagged ATAD5 (AID 651632). Also: nearly all actives have a fitted effect of over 15% in size. Also: potency is read from the fitted curve at half-maximal effect. The note with it: HEK293T ATAD5-luciferase induction, 16 h; series mostly up to 83.3 µM. The procedure, abridged: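 Luminescence read-out: after 16 hr compound exposure at 37C, ATAD5-luciferase HEK293T cells received Amplite, 30 min RT, then CCD imaging. A rise in signal marks genotoxic stress.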
(In general: Quantitative high-throughput screening tests each substance at several concentrations.)

Assay [2] is described as follows: qHTS assay for small molecule agonists of the p53 signaling pathway - cell viability (AID 651633; calls by dose curve; also: nearly all actives have a fitted effect of over 30% in size; also: potency is read from the fitted curve at half-maximal effect). The note with it: p53RE-bla HCT-116 viability, ATP luminescence, 16 h; series mostly up to 83.3 µM. The essentials: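 p53RE-bla cells were treated with compound for 16 hours at 37 C. Cytotoxicity was then measured as CellTiter-Glo luminescence after 30 min at room temperature.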

The nature of assay [3]: qHTS assay for small molecules that induce genotoxicity in human embryonic kidney cells expressing luciferase-tagged ATAD5 - cell viability (AID 651634; calls by dose curve; also: nearly all actives have a fitted effect of over 25% in size; also: potency is read from the fitted curve at half-maximal effect). The note with it: HEK293T ATAD5-luc cells viability, CellTiter-Fluor, 15.5 h; series mostly up to 83.3 µM. The procedure, abridged: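 HEK293T ATAD5-luc cells, 2,000/well; compound 15.5 hr, 37C/5% CO2; CellTiter-Fluor 30 min, 37C; fluorescence read.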

Assay [4] in a line: qHTS assay for small molecule disruptors of the mitochondrial membrane potential (AID 720635). Also: potency is read from the fitted curve at half-maximal effect. The following applies: HepG2 mitochondrial membrane potential, Mito-MPS dye ratio; series mostly up to 83.2 µM. The essentials:
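HepG2 cells exposed to compound 1 hr at 37C, then Mito-MPS dye 30 min. Ratio read of aggregate (540/590 nm) versus monomer (490/535 nm) fluorescence.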

Assay [5] can be described thus: qHTS assay to test for compound auto fluorescence at 590 nm (red) in HepG2 cells (AID 720674). The following applies: HepG2 autofluorescence, red 540/590 nm, 1 h; series mostly up to 46 µM. The procedure, abridged:
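Seeding: 2,000 HepG2 cells/well, MEM/10% FBS, overnight 37 C. Dosing: compound vs DMSO. Incubation: 1 hr, 37 C, 5% CO2. Read: fluorescence 540 ex/590 em, Rose Bengal sodium as red reference.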

The nature of assay [6]: qHTS assay to test for compound auto fluorescence at 535 nm (green) in HepG2 cells (AID 720675). The note with it: green autofluorescence 485/535 nm, 1 h; series mostly up to 46 µM.
Assay [7] is described as follows: qHTS assay to test for compound auto fluorescence at 460 nm (blue) in HEK293 cells (AID 720678). The following applies: blue autofluorescence 405/460 nm; series mostly up to 46 µM. The essentials: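 HEK293 cells (2,000/well, medium with 10% dialyzed FBS) attached 4-5 hr, then exposed to compound overnight at 37C, 5% CO2. Blue fluorescence read at 405/460 nm, with triamterene as reference fluorophore.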

The nature of assay [8]: qHTS assay to test for compound auto fluorescence at 590 nm (red) in HEK293 cells (AID 720679). The note with it: red autofluorescence 540/590 nm; series mostly up to 46 µM. The essentials: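 HEK293 cells (2,000/well, 10% dialyzed FBS) attached 4-5 hr, then dosed with compound or DMSO and incubated overnight at 37C, 5% CO2. Red fluorescence read at 540/590 nm, Rose Bengal sodium as reference fluorophore.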

Assay [9] in a line: qHTS assay for small molecule disruptors of the mitochondrial membrane potential - cell viability (AID 720634; calls by dose curve;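 also: human HepG2 liver cancer cells; nearly all actives have a fitted effect of over 20% in size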). The note with it: HepG2 viability, ATP luminescence (CellTiter-Glo), 1 h; series mostly up to 83.2 µM. The essentials: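 Luminescence from CellTiter-Glo (ATP content) gave viability in HepG2 cells, read in the same wells as the MMP dye assay after 1 hr compound exposure at 37 C.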

Molecules are shown by their SMILES. Records with an inconclusive call do not appear. Calls of active or inactive are those of the source. Unless noted, calls follow the shape of the dose curve; as a rule, active = well fitted curve in the direction sought with a large enough effect in the repeat runs; inconclusive = weak or mixed curves; inactive = no such curve, though single readings can be large; an effect the other way counts as inactive or inconclusive.

`Cc1c(O)cc2c(c1C)O[C@](C)(CCC[C@H](C)CCC[C@H](C)CCCC(C)C)CC2`: the Potency entry in [1], in assay [2], in [3], in assay [4], in assay [5] and in assay [6] was “inactive” each time. Also, the Potency result in assay [7] and in [8] was “inactive” throughout.

On to `COC(=O)CC[C@H](N)C(=O)O`, for which the Potency result in assay [1], in assay [2], in [3], in assay [9], in [5] and in [6] was “inactive” each time. Further, the Potency entry in assay [7] and in assay [8] was “inactive” throughout.

Take `CN[C@@H]1[C@H](O[C@H]2[C@H](O[C@H]3[C@H](O)[C@@H](O)[C@H](N=C(N)N)[C@@H](O)[C@@H]3N=C(N)N)O[C@@H](C)[C@]2(O)CO)O[C@@H](CO)[C@H](O)[C@H]1O`: the Potency result in [1], in assay [2], in [3], in assay [9], in assay [5] and in assay [6] was “inactive” each time. For the same compound, the Potency result in assay [7] and in assay [8] was “inactive” in each case.

Turning to `NC[C@@H]1O[C@H](O[C@H]2[C@@H](O)[C@H](O[C@@H]3[C@@H](O)[C@H](N)C[C@H](N)[C@H]3O[C@H]3O[C@H](CN)[C@@H](O)[C@H](O)[C@H]3N)O[C@@H]2CO)[C@H](N)[C@@H](O)[C@@H]1O`, the Potency entry in [1], in [2], in assay [3], in assay [4], in [5] and in assay [6] was “inactive” throughout. Moreover, the Potency result in [7] and in assay [8] was “inactive” throughout.

Take `C[N@+]12CCCC[C@@H]1CCC(=C(c1cccs1)c1cccs1)C2`: the Potency entry in assay [1], in assay [2], in assay [3], in assay [4], in assay [5] and in assay [6] was “inactive” in each case. Moreover, the Potency result in assay [7] and in [8] was “inactive” in each case.

Take `CC(=O)N=c1sc(S(N)(=O)=O)nn1C`: the Potency entry in assay [1], in assay [2], in assay [3], in assay [9], in [5] and in assay [6] was “inactive” throughout. In addition, the Potency entry in [7] and in assay [8] was “inactive” throughout.

For the compound `CC(O)[C@@H]1NC(=O)[C@H](Cc2ccccc2)NC(=O)[C@H](C(C)O)NC(=O)[C@H](CCCCN)NC(=O)[C@H](Cc2c[nH]c3ccccc23)NC(=O)[C@H](Cc2ccccc2)NC(=O)[C@H](Cc2ccccc2)NC(=O)[C@H](CC(N)=O)NC(=O)[C@H](CCCCN)NC(=O)[C@@H](NC(=O)CNC(=O)[C@H](C)N)CSSC[C@@H](C(=O)O)NC(=O)[C@H](CO)NC1=O` (some centres not stated), the Potency entry in [1], in assay [2], in assay [3], in assay [4], in [5] and in [6] was “inactive” in each case. In addition, the Potency entry in assay [7] and in assay [8] was “inactive” each time.

For `CCN1C(=O)NC(c2ccccc2)C1=O` (configuration not stated), the Potency result in assay [1], in [2], in assay [3], in assay [9], in assay [5] and in assay [6] was “inactive” in each case. The Potency entry in assay [7] and in [8] was “inactive” in each case.

As for `CC1(C)N=C(N)N=C(N)N1c1ccc(Cl)cc1`, the Potency entry in assay [1], in [3], in [4], in [5], in [6] and in assay [7] was “inactive” in each case. Also, the Potency result in [8] is “inactive”. For the same compound, in assay [2], the Potency was 5.96 µM (active).

In the case of `CCC(=O)O[C@]1(C(=O)CCl)[C@@H](C)C[C@H]2[C@@H]3C[C@H](F)C4=CC(=O)C=C[C@]4(C)[C@@]3(F)[C@@H](O)C[C@@]21C`, the Potency entry in [1], in assay [2], in assay [3], in assay [5], in assay [6] and in [7] was “inactive” each time. Besides, the Potency entry in assay [8] was “inactive”. Moreover, in [4], the Potency was 11.9 µM (active).

As for `CN(C)CCOc1ccccc1Cc1ccccc1` (tested in a mixture with another compound), the Potency result in assay [1], in assay [2], in assay [3], in assay [9], in assay [5] and in assay [6] was “inactive” in each case. In addition, the Potency entry in [7] and in assay [8] was “inactive” each time.

Consider `CN(C)CCCN1c2ccccc2C(C)(C)c2ccccc21`, for which the Potency entry in assay [1], in [2], in assay [3], in [9], in [5] and in assay [6] was “inactive” throughout. Further, the Potency entry in assay [7] and in assay [8] was “inactive” throughout.

Regarding `N[C@H](CC(=O)O)C(=O)O`, the Potency entry in assay [1], in assay [2], in assay [3], in assay [4], in assay [5] and in assay [6] was “inactive” each time. Further, the Potency result in assay [7] and in assay [8] was “inactive” throughout.

Turning to `CC(CC(c1ccccc1)c1ccccc1)NC(C)(C)C` (configuration not stated), the Potency entry in assay [1], in assay [2], in assay [3], in [9], in assay [5] and in assay [6] was “inactive” each time. Further, the Potency entry in [7] and in assay [8] was “inactive” throughout.

In the case of `O=C1/C(=C\c2cccs2)CCC/C1=C\c1cccs1`, the values for the Potency in [1] and in assay [4] were 5.96 µM (active) and 21.1 µM (active), respectively. The Potency entry in assay [2], in assay [3], in assay [5], in [6], in [7] and in assay [8] was “inactive” in each case.

Consider `CCOc1cc(-c2nccc3cc(OC)c(OC)cc23)cc(OCC)c1OCC`, for which the Potency entry in [1], in assay [2], in assay [5], in [6], in assay [7] and in assay [8] was “inactive” throughout. The Potency in assay [3] was 26.6 µM (active).

For the origin of these results see PubChem BioAssay (Tox21).
